Bioassay records: PubChem, several laboratories
Rows were chosen to be rich in hits. Some 1.9% of all compounds tested hit in one or more screens of this group.
PABP polyA inh: PABP-poly(A) binding inhibition | P11940 | PABP-poly(A) RNA binding, fluorescence polarization | calls only at 35 µM | 1% of 290,000 active | AID 2014;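 also: calls also rest on retests at 20 µM and on dose response follow-up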
14-3-3 Bad inh: disrupts binding of bovine 14-3-3 zeta to phospho-Bad peptide; P63103; TR-FRET 14-3-3zeta/Dy647-pBad peptide displacement, 1 h; inhibition, % at 21.7 µM; 0.71% of 220,000 active;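 active = inhibition above about 70%, limit read from the data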;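 also: 0% = full 14-3-3 plus peptide FRET controls and 100% = background without 14-3-3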
MLLE-PAM2 inh: blocks PAM2 peptide binding to the PABP1 MLLE domain. P11940. GST-MLLE / FITC-PAM2 fluorescence polarization. inhibition, % at 20 µM. 0.36% of 360,000 active. AID 588489; in the data active = inhibition above about 35%, passing the limit was not always enough;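 also: plate controls were DMSO wells with GST-MLLE for no effect and wells lacking GST-MLLE protein for full effect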
eIF4E-4G inh: eIF4E/eIF4G interaction inhibition in translation initiation | 0.37% of 220,000 active | TR-FRET eIF4E-eIF4GI(517-606) binding, 2 h | inhibition, % at 21.7 µM | AID 782 | P63073+Q04637;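 active = inhibition above about 30%, limit read from the data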;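 also: 0% = full FRET control wells and 100% = background wells lacking eIF4GI fragment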
Target sequence (P63073 whole entry, looked up, the tested form may be a part): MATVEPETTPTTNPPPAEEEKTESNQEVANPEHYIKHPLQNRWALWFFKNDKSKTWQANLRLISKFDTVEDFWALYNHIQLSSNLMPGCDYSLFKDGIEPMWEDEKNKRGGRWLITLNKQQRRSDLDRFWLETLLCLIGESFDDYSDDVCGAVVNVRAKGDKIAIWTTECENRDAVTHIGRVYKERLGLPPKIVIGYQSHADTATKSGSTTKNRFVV
Target sequence (Q04637 whole entry, looked up, the tested form may be a part): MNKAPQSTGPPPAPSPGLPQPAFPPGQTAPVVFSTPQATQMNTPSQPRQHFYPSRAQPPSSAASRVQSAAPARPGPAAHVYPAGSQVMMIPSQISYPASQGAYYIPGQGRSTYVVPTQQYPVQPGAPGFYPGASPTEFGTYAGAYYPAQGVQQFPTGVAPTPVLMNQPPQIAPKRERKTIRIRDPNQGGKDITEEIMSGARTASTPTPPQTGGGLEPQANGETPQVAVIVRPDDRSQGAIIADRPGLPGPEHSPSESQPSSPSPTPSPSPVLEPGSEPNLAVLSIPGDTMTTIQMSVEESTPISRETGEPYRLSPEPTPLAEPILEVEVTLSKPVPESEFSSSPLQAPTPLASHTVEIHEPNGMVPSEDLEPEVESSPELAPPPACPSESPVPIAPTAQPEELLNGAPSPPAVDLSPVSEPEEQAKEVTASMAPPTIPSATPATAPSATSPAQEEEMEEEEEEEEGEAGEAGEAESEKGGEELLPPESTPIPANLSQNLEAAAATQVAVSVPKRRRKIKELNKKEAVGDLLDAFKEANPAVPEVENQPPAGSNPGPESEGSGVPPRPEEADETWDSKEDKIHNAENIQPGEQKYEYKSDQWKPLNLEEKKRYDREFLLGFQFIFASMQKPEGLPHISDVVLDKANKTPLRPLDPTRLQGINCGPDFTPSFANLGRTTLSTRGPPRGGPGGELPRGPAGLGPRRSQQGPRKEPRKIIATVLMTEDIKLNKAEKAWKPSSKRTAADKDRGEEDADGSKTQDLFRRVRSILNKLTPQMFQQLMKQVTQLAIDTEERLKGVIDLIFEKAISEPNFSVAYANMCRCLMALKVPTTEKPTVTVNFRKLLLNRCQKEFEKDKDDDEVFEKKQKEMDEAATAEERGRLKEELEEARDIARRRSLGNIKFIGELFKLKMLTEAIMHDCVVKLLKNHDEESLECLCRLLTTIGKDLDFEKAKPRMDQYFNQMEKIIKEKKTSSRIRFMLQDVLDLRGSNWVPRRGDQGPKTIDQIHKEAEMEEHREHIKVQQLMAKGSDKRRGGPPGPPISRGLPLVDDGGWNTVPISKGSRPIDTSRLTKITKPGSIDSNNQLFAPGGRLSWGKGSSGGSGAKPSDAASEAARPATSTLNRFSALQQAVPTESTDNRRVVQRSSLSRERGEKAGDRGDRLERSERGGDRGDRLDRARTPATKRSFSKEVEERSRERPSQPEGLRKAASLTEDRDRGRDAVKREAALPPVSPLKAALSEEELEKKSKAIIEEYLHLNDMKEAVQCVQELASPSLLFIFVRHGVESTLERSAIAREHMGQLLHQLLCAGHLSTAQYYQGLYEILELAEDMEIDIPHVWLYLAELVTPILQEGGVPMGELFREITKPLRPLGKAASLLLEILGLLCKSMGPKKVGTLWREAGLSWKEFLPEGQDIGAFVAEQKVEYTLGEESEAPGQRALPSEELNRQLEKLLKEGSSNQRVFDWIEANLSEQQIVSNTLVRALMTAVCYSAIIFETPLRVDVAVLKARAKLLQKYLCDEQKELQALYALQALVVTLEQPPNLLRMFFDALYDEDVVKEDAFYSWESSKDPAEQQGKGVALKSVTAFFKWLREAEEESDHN
eIF4H FP inh: inhibitors of RNA binding by human eIF4H; Q15056; eIF4H fluorescence polarization binding assay; inhibition, % at 35 µM; 0.94% of 290,000 active; AID 2012;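 also: calls also rest on retests at 20 µM and on dose response follow-up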
* marks the source's active call; other numbers are inactive results; i = inactive; ? = inconclusive; nt = no result shown; + = active, no number; [ ] = remark or other dose. Unless noted, no rule for the calls is given here.

SMILES	PABP polyA inh	14-3-3 Bad inh	MLLE-PAM2 inh	eIF4E-4G inh	eIF4H FP inh
O=C1c2cccc3cc([N+](=O)[O-])cc(c23)C(=O)N1/N=C/c1ccc(O)cc1O	+	97.3*	1.6	13.4	91.1*
Cc1cc(/C=C2/C(=N)N3C(c4ccccc4)=CSC3=NC2=O)c(C)n1-c1ccccc1	+	-11.1	-29.1	-6.9	89.7*
CCOCc1nc2nc(Cl)c(Cl)nc2[nH]1	nt	nt	-7.1	nt	nt
CCCc1cc(-n2ccnc2)n2c(nc3ccccc32)c1C#N	i	-11.0	-48.1	0.9	124.6*
CC(=O)Nc1ccc2[nH]c3ccccc3c2c1	+	16.1	-8.4	2.7	99.1*
Cc1ccc(NC(=O)CCNS(=O)(=O)c2ccc3[nH]c(=O)oc3c2)c(C)c1	i	nt	-9.7	nt	-7.0
c1ccc2[nH]c(NCCCN3CCOCC3)nc2c1	i	-0.6	-4.3	3.0	-2.1
COc1ccc(OC)c(S(=O)(=O)N2CCN(c3c(C)cccc3C)CC2)c1	i	-1.3	12.4	72.7*	59.2
CC(C)N1C(=O)/C(=C/c2nc3ccccc3c(=O)n2-c2ccccc2)c2ccccc21	i	77.2*	7.5	2.0	-10.5
Cc1ccc(OCC(=O)Nc2nnc(S(=O)(=O)N3CCCCCC3)s2)cc1	i	nt	-12.7	nt	66.1*
Cc1[nH]c2ccccc2c1N=Nc1cccc(C(=O)O)c1	i	-5.5	-11.2	2.6	-5.0
CC(C)N1C(=O)CC2(CC[N+](C)(CCOC(=O)C(c3ccccc3)c3ccccc3)CC2)C1=O (centres undefined)	i	76.6*[fluorescence artefact?]	-118.5	-1.0	17.1
Cc1cccn2c(=O)c(/C=C(\C#N)C(=O)NCc3ccco3)c(N3CCOCC3)nc12	i	-2.0	-3.1	2.0	7.2
CC1Nc2ccccc2C(=O)N1NC(=O)c1ccc(Br)cc1 (centres undefined)	i	-8.3	5.7	1.0	3.6
O=C(O)C1CCN(c2nc(-c3ccccc3)nc3c2oc2ccccc23)CC1	i	0.4	-17.6	2.3	2.0
CC(C)(C)C(=O)Nc1sc2c(c1C#N)CCN(Cc1ccccc1)C2	?	nt	30.3	nt	?
O=C(O)COc1ccccc1C(Nc1cccnc1)c1cc(Cl)c2cccnc2c1O (centres undefined)	i	64.5	32.2	27.2	99.5
COc1ccc(NC(=O)Cn2ncc(Cl)c(Cl)c2=O)cc1S(=O)(=O)N1CCOCC1	+	33.0	-21.3	2.4	89.6
NC(=O)c1sc2nc3c(c(-c4ccco4)c2c1N)CCCC3	i	-3.1	18.3	-11.8	10.3
COc1ccc(CCn2c(=N)c(C(=O)NCc3ccco3)cc3c(=O)n4ccccc4nc32)cc1OC	nt	nt	-1.8	nt	nt
Cc1ccc(OCC(O)CN2CC3(C)CC2CC(C)(C)C3)cc1 (centres undefined)	+	6.2	4.3	5.2	13.1*
O=c1c2c(nc3cc(-c4ccc(Cl)cc4)[nH]n13)CCS2	+	-11.9	5.1	0.8	?
O=C(CCCN1C(=O)CCC1=O)Nc1ccccc1F	i	-6.1	34.4*	0.9	7.8
CC1=C(C#N)C(=O)N(C2CCS(=O)(=O)C2)C(=O)/C1=C\c1ccco1 (centres undefined)	+	76.9*	nt	62.9*	102.2*
Cc1cc([N+](=O)[O-])ccc1NCc1ccco1	i	-6.7	4.8	-1.7	-16.3
SMILES	PABP polyA inh	14-3-3 Bad inh	MLLE-PAM2 inh	eIF4E-4G inh	eIF4H FP inh
Cn1ccnc1C(=O)c1cccc([N+](=O)[O-])c1	i	90.7*	1.4	8.0	-9.1
COc1cc(/C=C(/C#N)c2nc(-c3cc4ccccc4oc3=O)cs2)cc([N+](=O)[O-])c1O	i	96.6*	nt	61.6*	37.4
COc1cc(/C=C/C(=O)OCC(=O)Nc2c(C)n(C)n(-c3ccccc3)c2=O)cc(OC)c1OC	nt	nt	-3.8	nt	nt
O=S(=O)([N-]c1nc2ccccc2nc1-[n+]1ccc(CCCc2ccccc2)cc1)c1cccs1	+	5.0	29.2	5.9	116.5*
Cc1c(NC(=O)OCCNC(=O)COc2c(Cl)cccc2Cl)sc(=S)n1C	i	25.6	-95.3	-0.7	-5.4
CC(=O)c1ccc(NC(=O)CN2C(=O)NC(C)(c3ccc4c(c3)OCCO4)C2=O)cc1 (centres undefined)	nt	nt	1.9	nt	nt
CCN(CC)S(=O)(=O)c1ccc(OC)c(NC(=O)Cc2cccs2)c1	i	43.8	1.1	34.0*	62.1
CC(C)N1C(=O)/C(=C\c2nc3ccccc3c(=O)n2-c2ccccc2)c2ccccc21	i	21.2	-0.3	-2.1	-9.0
O=C(NCC(=O)N1CC=C(c2ccccc2)CC1)c1ccccc1Br	i	nt	-11.1	nt	-1.6
O=C(NC(=S)Nc1ccc(S(=O)(=O)N2CCCCC2)cc1)c1cccs1	i	-0.7	44.1*	2.0	2.0
Cc1sc2ncnc(Nc3ccccc3)c2c1C	i	21.6	3.1	0.2	-1.6
O=C(O)c1cc(O)ccc1N=Nc1ccccc1	i	4.8	-13.6	-9.2	-13.4
CC(C)c1nnc(NC(=O)c2ccc3c(c2)OCO3)s1	i	-2.8	0.3	2.5	6.2
COc1ccc(CC(=O)NCCS(=O)(=O)N2CCN(c3ccccc3OC)CC2)cc1	nt	nt	3.8	nt	nt
CC(=O)NC(C)(c1ccccc1)c1nc(-c2cc(F)cc(F)c2)cs1 (centres undefined)	nt	nt	18.1	nt	nt
O=C(Nc1cccc(NC(=O)c2ccc(Br)o2)n1)c1ccc(Br)o1	i	75.0*	-8.5	-0.6	41.4
Cc1cc2cc(C(c3nnnn3Cc3ccco3)N3CCc4ccccc43)c(=O)[nH]c2cc1C (centres undefined)	+	-9.9	-4.0	-8.4	26.2*
O=C(CN(C1CCCCC1)C1CCCCC1)N1CCc2ccccc2C1	i	88.3*	2.6	10.4	8.3
N#C/C(=C\c1c(N2CCOCC2)nc2ccccn2c1=O)S(=O)(=O)c1ccccc1	i	-2.6	0.9	-0.3	-4.6
Cc1csc(NC(=O)CSc2sc3c(O)cc(=O)[nH]c3c2C#N)n1	+	nt	-5.5	nt	64.2*
O=C(O)c1ccccc1N=Nc1ccc(O)cc1	nt	nt	41.4*	nt	nt
CCc1ccc(NC(=O)CCNC(=O)Cn2ccc3ccccc3c2=O)cc1	i	nt	6.4	nt	-3.3
O=C(N=C1c2ccccc2CN1c1cccc(Cl)c1)c1cccnc1	i	-3.3	15.7	1.9	-3.1
c1ccc(-c2csc(NC3=NCCCCC3)n2)cc1	+	-2.6	-6.9	3.4	2.5*
Cc1ccc2nc(-c3cccnc3)c(NC3CCCCC3)n2c1	i	8.7	46.1*	-0.4	17.4
COc1ccc(CCNC(=O)CC2SC(N)=NC2=O)cc1OC (centres undefined)	i	-8.7	-1.9	-3.2	-6.6
CCOC(=O)C1=C(c2ccccc2)N=c2s/c(=C\c3cc(OC)c(OC)c(OC)c3)c(=O)n2C1c1cccs1 (centres undefined)	+	6.9	-7.5	6.8	?
COc1ccc2nc(Cl)c(C3CC(c4ccco4)=NN3C(=O)CCCC(=O)O)cc2c1 (centres undefined)	i	0.6	1.1	11.7	68.0
CC(C)OC(=O)CC(=O)CSc1nc(-c2ccc(F)cc2)cc(-c2ccccc2)c1C#N	+	-19.8	20.4	1.9	87.6*
